Results taken from PubChem BioAssay (Tox21).
Values without a mark were called inactive. Activity calls are given as the source filed them. Calls follow the shape of the dose curve; as a rule, active = well fitted curve in the direction sought with a large enough effect in the repeat runs; inconclusive = weak or mixed curves; inactive = flat fitted curve, though single readings scatter.

assay: qHTS assay to test for compound auto fluorescence at 460 nm (blue) in HEK293 cell free culture (AID 720681); settings: cell-free medium, autofluorescence 405/460 nm (blue); series mostly up to 91.3 µM; fluorescence, % of fluorescent control: at the top concentration
Summary of the method: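 Blue fluorescence (Ex 405/Em 460 nm, triamterene-equivalent) was read immediately after pin transfer of compound or DMSO into medium (DMEM, 10% FBS) without cells.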
% is scaled to controls: 0 for no effect and ±100 for the full control effect.

Point of comparison: Nc1ccc(Cc2ccc(N)c(Cl)c2)cc1Cl, “fluorescence, % of fluorescent control” value 0.088%. Against it:
- CC1(C)[C@H](C(=O)O[C@H](C#N)c2cccc(Oc3ccccc3)c2)[C@@H]1/C=C(\Cl)C(F)(F)F — lower, 0.0085%
- BrC(Br)C(Br)(Br)Br — lower, -0.0153%
- Fc1cccc(Cl)c1CCl — lower, -0.129%
- O=c1ssc(Cl)c1Cl — lower, -0.0759%
- c1ccc(OCC2CO2)cc1 (stereo not given) — lower, -0.0714%
- CC(=O)C(Cl)(Cl)Cl — lower, -0.883%

assay: qHTS assay to test for compound auto fluorescence at 535 nm (green) in HEK293 cell free culture (AID 720682); settings: cell-free medium, green autofluorescence 485/535 nm, hits give high values; series mostly up to 91.3 µM; activity change: at the top concentration
Summary of the method: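 Cell-free medium (DMEM, 10% FBS) receives compound or DMSO by pintool. Plate read directly at Ex 485/Em 535 nm. Signal converted to fluorescein equivalency.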

Point of comparison: Cc1c(Cl)c(=O)oc2cc(OP(=O)(OCCCl)OCCCl)ccc12, “activity change” value 0.0374% [at 46 µM]. Against it:
- O=c1[nH]c2ccccc2n1CCCN1CCC(n2c(=O)[nH]c3cc(Cl)ccc32)CC1 — higher, 0.0512% [at 46 µM]

Point of comparison: O=c1ssc(Cl)c1Cl, “activity change” value -0.0293%. Against it:
- O=S(=O)(c1ccc(Cl)cc1)c1ccc(Cl)cc1 — lower, -0.14%
- O=C(CCl)C(Cl)Cl — higher, -0.0233%
- Oc1ccc(C2(c3ccc(O)cc3)c3ccccc3-c3ccccc32)cc1 — lower, -0.0617%
- CC(C)C1CCC(Cc2ccc(Cl)cc2)C1(O)Cn1cncn1 (stereo not given) — higher, -0.0111%
- CC(C)[C@H](C(=O)O[C@H](C#N)c1cccc(Oc2ccccc2)c1)c1ccc(Cl)cc1 — lower, -0.0442%
- CCCOCC(=Nc1ccc(Cl)cc1C(F)(F)F)n1ccnc1 — higher, -0.0283%
- CCCN(CC)CC1COC2(CCC(C(C)(C)C)CC2)O1 (stereo not given) — higher, 0.0207%
- C[C@]12CC[C@H]3[C@@H](CCC4=CC(=O)CC[C@@]43C)[C@@H]1CC[C@@H]2O — higher, 0.0192%
- [Hg+2].[I-].[I-] — lower, -0.0368%
- CCCCCCCCCCCCBr — higher, 0.0862%
- CCN(CC)c1c([N+](=O)[O-])cc(C(F)(F)F)c(N)c1[N+](=O)[O-] — higher, 0%
- CCCCCCCCCCCCCN1CC(C)OC(C)C1 (stereo not given) — higher, 0.0682%
- Oc1ccc(C2(c3ccc(O)cc3)CCCCC2)cc1 — higher, 0.0053%
- Oc1c(Br)c(Br)c(Br)c(Br)c1Br — lower, -0.0341%
- O=[N+]([O-])c1cc(C(F)(F)F)c(Cl)c([N+](=O)[O-])c1Cl — lower, -0.0612%
- CC(C)CCCCCCCOP(=O)(Oc1ccccc1)Oc1ccccc1 — lower, -0.0865%
- C=CC(=O)OCC(COC(=O)C=C)(COC(=O)C=C)COC(=O)C=C — higher, 0.0474%
- CCCCCCCCCCCCCC[P+](CCCCCC)(CCCCCC)CCCCCC (tested in a mixture with another compound) — higher, 0.0825%
- CC1(C)[C@H](C(=O)O[C@H](C#N)c2cccc(Oc3ccccc3)c2)[C@@H]1/C=C(\Cl)C(F)(F)F — higher, 0.0156%
- BrC(Br)C(Br)(Br)Br — lower, -0.0879%
- Fc1cccc(Cl)c1CCl — higher, -0.0205%
- Nc1ccc(Cc2ccc(N)c(Cl)c2)cc1Cl — lower, -0.0588%
- c1ccc(OCC2CO2)cc1 (stereo not given) — lower, -0.0472%
- CC(=O)C(Cl)(Cl)Cl — lower, -0.202%
- c1ccc2cc3c(cc2c1)-c1cccc2cccc-3c12 — higher, 0.0284%

Point of comparison: C=CCC1=C(C)C(OC(=O)C2C(C=C(C)C)C2(C)C)CC1=O (stereo not given), “activity change” value 0.53% [at 95.7 µM]. Against it:
- N#C/C=C/C#N — lower, 0.0519% [at 95.7 µM]
- O=C(O)COc1nc(Cl)c(Cl)cc1Cl — lower, 0.104% [at 95.7 µM]
- C[C@@H]1CC[C@@]2(OC1)O[C@H]1[C@@H](O)[C@H]3[C@@H]4CC[C@H]5C[C@@H](O[C@@H]6O[C@H](CO)[C@H](O[C@@H]7O[C@H](CO)[C@@H](O)[C@H](O[C@@H]8OC[C@@H](O)[C@H](O)[C@H]8O)[C@H]7O[C@@H]7O[C@H](CO)[C@@H](O)[C@H](O[C@@H]8O[C@H](CO)[C@@H](O)[C@H](O)[C@H]8O)[C@H]7O)[C@H](O)[C@H]6O)[C@H](O)C[C@]5(C)[C@H]4CC[C@]3(C)[C@H]1[C@@H]2C — lower, 0.0012% [at 95.7 µM]
- N#CNC#N — lower, 0.0838% [at 95.7 µM]

For O=C/C(Cl)=C(/Cl)C(=O)O, the outcome was “inactive”.
For Clc1ccc(C(c2ccccc2Cl)C(Cl)(Cl)Cl)cc1 (stereo not given), the outcome was “inactive”.
For CC(=O)O[C@H]1CC[C@@]2(C)C(=CC[C@@H]3[C@@H]2CC[C@]2(C)C(=O)CC[C@@H]32)C1, the outcome was “inactive”.
With ClC(Cl)=C(c1ccc(Cl)cc1)c1ccc(Cl)cc1 the outcome was “inactive”.
With Cc1cc(N=Nc2ccccc2C)ccc1N the outcome was “inactive”.
